# Measured values published in the supplement of paper PMC8728848.
# The full list was thinned out, with the strongest signals kept by preference.
# How the values were obtained:
# Assay in all cases: glycan array binding signal (z-score within array); higher = stronger binding
# Conditions in all cases: glycan notation: IUPAC condensed, linker removed
# [1] = molecular target: Gal(b1-4)GlcNAc(b1-2)[Gal(b1-4)GlcNAc(b1-4)]Man(a1-3)[Gal(b1-4)GlcNAc(b1-2)[Gal(b1-4)GlcNAc(b1-6)]Man(a1-6)]Man(b1-4)GlcNAc(b1-4)GlcNAc
# Summary of the method: (§1)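 Glycan array binding is given as a within-array Z-score, which can be read as non-binding when negative. The arrays, 3228 of them, came from the Consortium for Functional Glycomics database and were retained only where the protein sequence was available. Z-scores were averaged across arrays of the same protein sequence at different concentrations or buffers and across linkers.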
# [2] = molecular target: Gal(b1-4)GlcNAc(b1-2)[Gal(b1-4)GlcNAc(b1-6)]Man(a1-6)[Gal(b1-4)GlcNAc(b1-2)Man(a1-3)]Man(b1-4)GlcNAc(b1-4)[Fuc(a1-6)]GlcNAc
# Summary of the method: as §1
# [3] = molecular target: Gal(b1-4)GlcNAc(b1-3)Gal(b1-3)GlcNAc
# Summary of the method: as §1
# [4] = molecular target: Gal(b1-4)GlcNAc(b1-3)Gal(b1-4)GlcNAc(b1-2)Man(a1-3)[Gal(b1-4)GlcNAc(b1-3)Gal(b1-4)GlcNAc(b1-2)Man(a1-6)]Man(b1-4)GlcNAc(b1-4)[Fuc(a1-6)]GlcNAc
# Summary of the method: as §1
# [5] = molecular target: Gal(b1-4)GlcNAc(b1-3)Gal(b1-4)GlcNAc(b1-3)Gal(b1-4)GlcNAc
# Summary of the method: as §1
# [6] = molecular target: Gal(b1-4)GlcNAc(b1-3)Gal(b1-4)GlcNAc(b1-3)Gal(b1-4)GlcNAc(b1-2)Man(a1-3)[Gal(b1-4)GlcNAc(b1-3)Gal(b1-4)GlcNAc(b1-3)Gal(b1-4)GlcNAc(b1-2)Man(a1-6)]Man(b1-4)GlcNAc(b1-4)GlcNAc
# Summary of the method: as §1
# [7] = molecular target: Gal(b1-4)GlcNAc(b1-3)Gal(b1-4)GlcNAc(b1-3)Gal(b1-4)GlcNAc(b1-2)Man(a1-3)[Gal(b1-4)GlcNAc(b1-3)Gal(b1-4)GlcNAc(b1-3)Gal(b1-4)GlcNAc(b1-2)Man(a1-6)]Man(b1-4)GlcNAc(b1-4)[Fuc(a1-6)]GlcNAc
# Summary of the method: as §1
# [8] = molecular target: Gal(b1-4)GlcNAc(b1-3)Gal(b1-4)GlcNAc(b1-3)Gal(b1-4)GlcNAc(b1-3)Gal(b1-4)GlcNAc(b1-2)Man(a1-3)[Gal(b1-4)GlcNAc(b1-3)Gal(b1-4)GlcNAc(b1-3)Gal(b1-4)GlcNAc(b1-3)Gal(b1-4)GlcNAc(b1-2)Man(a1-6)]Man(b1-4)GlcNAc(b1-4)[Fuc(a1-6)]GlcNAc
# Summary of the method: as §1
# [9] = molecular target: Gal(b1-4)GlcNAc(b1-3)Gal(b1-4)GlcNAc(b1-3)Gal(b1-4)GlcNAc(b1-3)Gal(b1-4)GlcNAc(b1-3)Gal(b1-4)GlcNAc(b1-2)Man(a1-3)[Gal(b1-4)GlcNAc(b1-3)Gal(b1-4)GlcNAc(b1-3)Gal(b1-4)GlcNAc(b1-3)Gal(b1-4)GlcNAc(b1-3)Gal(b1-4)GlcNAc(b1-2)Man(a1-6)]Man(b1-4)GlcNAc(b1-4)GlcNAc
# Summary of the method: as §1
# [10] = molecular target: Gal(b1-4)GlcNAc(b1-3)Gal(b1-4)GlcNAc(b1-3)Gal(b1-4)GlcNAc(b1-3)Gal(b1-4)GlcNAc(b1-3)Gal(b1-4)GlcNAc(b1-3)Gal(b1-4)GlcNAc(b1-2)Man(a1-3)[Gal(b1-4)GlcNAc(b1-3)Gal(b1-4)GlcNAc(b1-3)Gal(b1-4)GlcNAc(b1-3)Gal(b1-4)GlcNAc(b1-3)Gal(b1-4)GlcNAc(b1-3)Gal(b1-4)GlcNAc(b1-2)Man(a1-6)]Man(b1-4)GlcNAc(b1-4)GlcNAc
# Summary of the method: as §1
# [11] = molecular target: Gal(b1-4)GlcNAc(b1-3)Gal(b1-4)GlcNAc(b1-3)[Gal(b1-4)GlcNAc(b1-3)Gal(b1-4)GlcNAc(b1-6)]GalNAc
# Summary of the method: as §1
# [12] = molecular target: Gal(b1-4)GlcNAc(b1-6)GalNAc
# Summary of the method: as §1
# Gal3S4S(b1-4)GlcNAc = molecular target: Gal3S4S(b1-4)GlcNAc
# Summary of the method: as §1
# Gal4S6S(b1-4)GlcNAc = molecular target: Gal4S6S(b1-4)GlcNAc
# Summary of the method: as §1
# GalNAc6S(b1-4)GlcNAc = molecular target: GalNAc6S(b1-4)GlcNAc
# Summary of the method: as §1
# [13] = molecular target: GlcNAc6S(b1-3)Gal(b1-4)GlcNAc
# Summary of the method: as §1
# [14] = molecular target: Man(a1-2)Man(a1-3)[Man(a1-2)Man(a1-6)]Man
# Summary of the method: as §1
# [15] = molecular target: Man(a1-2)Man(a1-3)[Man(a1-2)Man(a1-6)]Man(a1-6)[Man(a1-2)Man(a1-2)Man(a1-3)]Man(b1-4)GlcNAc(b1-4)GlcNAc
# Summary of the method: as §1
# Man(b1-4)GlcNAc = molecular target: Man(b1-4)GlcNAc
# Summary of the method: as §1
# Neu5Ac(a2-3)Gal = molecular target: Neu5Ac(a2-3)Gal
# Summary of the method: as §1
# [16] = molecular target: Neu5Ac(a2-3)Gal(b1-3)GlcNAc(b1-4)Gal(b1-4)Glc
# Summary of the method: as §1
# [17] = molecular target: Neu5Ac(a2-3)Gal(b1-3)[GlcNAc(b1-6)]GalNAc
# Summary of the method: as §1
# Neu5Ac(a2-3)Gal(b1-4)Glc = molecular target: Neu5Ac(a2-3)Gal(b1-4)Glc
# Summary of the method: as §1
# [18] = molecular target: Neu5Ac(a2-3)Gal(b1-4)GlcNAc(b1-2)Man(a1-3)[Neu5Ac(a2-6)Gal(b1-4)GlcNAc(b1-2)Man(a1-6)]Man(b1-4)GlcNAc(b1-4)GlcNAc
# Summary of the method: as §1
# [19] = molecular target: Neu5Ac(a2-3)Gal(b1-4)GlcNAc(b1-6)[Gal(b1-3)]GalNAc
# Summary of the method: as §1
# [20] = molecular target: Neu5Ac(a2-3)[Neu5Ac(a2-6)]GalNAc
# Summary of the method: as §1
# [21] = molecular target: Neu5Ac(a2-6)Gal(b1-4)GlcNAc(b1-2)Man(a1-3)[Gal(b1-4)GlcNAc(b1-2)Man(a1-6)]Man(b1-4)GlcNAc(b1-4)GlcNAc
# Summary of the method: as §1
# [22] = molecular target: Neu5Gc(a2-3)Gal(b1-4)GlcNAc(b1-3)Gal(b1-4)GlcNAc(b1-2)Man(a1-3)[Neu5Gc(a2-3)Gal(b1-4)GlcNAc(b1-3)Gal(b1-4)GlcNAc(b1-2)Man(a1-6)]Man(b1-4)GlcNAc(b1-4)GlcNAc
# Summary of the method: as §1
binder,measurement,setting,value
PX14343H-pdi-506-26-506 (Parabacteroides distasonis) (protein) QPTGTMTTDSKLTSKESALALTNSAYLKNTVFNKMTPGWGCNTILLLEYMTGKATSENSQSNYKDFQDLLVSDRSLYIEDWWQDCYAGIANCNLALQKLGEFENLDASLVNGYMAEVKFMRALYYFYLVRIFGDVPKITTVQSELGELQVSRAPVKEIYDEIIIPDLLEAEQSDLAFSDHTGRVSMGAVKALLADVYLTYAGYPLQGGKSYYAESAKRSLEVIKSNEYTLFTDYESLRLPSQNNKGEFIYQVQFSLNKRHNESVRIFLPSRSGISAYDLEYGSLIPTKEFVESFEKGDKRTEEKQYFFTNYKGHPSKFSPGAAELEFMDLNGYYIYKFFDQVAVDNTAKSDLNWSVYRYTDVLLMYAEAQVNADGTPNQQSIDIVNQIRGRAGLAPFKQTNASAFLEEVWDQRYFDLCYENKMWFDMLRTRKIRDDKSGEYVDFIGYKTNWGKVYTETQLLFPIPLSERQANPNLTQNQGY,glycan array binding signal (z-score),[1],-0.221
same,glycan array binding signal (z-score),[2],0.886
same,glycan array binding signal (z-score),[3],-0.366
same,glycan array binding signal (z-score),[4],6.92
same,glycan array binding signal (z-score),[5],-0.114
same,glycan array binding signal (z-score),[6],3.24
same,glycan array binding signal (z-score),[7],6.72
same,glycan array binding signal (z-score),[8],0.292
same,glycan array binding signal (z-score),[9],0.552
same,glycan array binding signal (z-score),[10],4.45
same,glycan array binding signal (z-score),[11],0.311
same,glycan array binding signal (z-score),[12],-0.235
same,glycan array binding signal (z-score),Gal3S4S(b1-4)GlcNAc,-0.293
same,glycan array binding signal (z-score),Gal4S6S(b1-4)GlcNAc,-0.505
same,glycan array binding signal (z-score),GalNAc6S(b1-4)GlcNAc,0.278
same,glycan array binding signal (z-score),[13],-0.337
same,glycan array binding signal (z-score),[14],-0.49
same,glycan array binding signal (z-score),[15],-0.329
same,glycan array binding signal (z-score),Man(b1-4)GlcNAc,-0.406
same,glycan array binding signal (z-score),Neu5Ac(a2-3)Gal,-0.52
same,glycan array binding signal (z-score),[16],-0.388
same,glycan array binding signal (z-score),[17],-0.522
same,glycan array binding signal (z-score),Neu5Ac(a2-3)Gal(b1-4)Glc,-0.335
same,glycan array binding signal (z-score),[18],4.89
same,glycan array binding signal (z-score),[19],-0.127
same,glycan array binding signal (z-score),[20],-0.483
same,glycan array binding signal (z-score),[21],2.9
same,glycan array binding signal (z-score),[22],-0.486
